# Measurements from ChEMBL document CHEMBL4513216, “Probing the Open Global Health Chemical Diversity Library for Multistage-Active Starting Points for Next-Generation Antimalarials” (ACS Infect Dis, 2020).
# The campaign covered roughly 68,000 compounds. About 2,700 (4%) showed an effect of 50% or more. The entries come from a sample that favours strong results as a whole.
# System: Plasmodium berghei
# Experiment: Screen against P. berghei liver stage (PbLuc), transformed with Luciferase, at 2uM
# Type: functional, HepG2
# Details: tested at 2 uM
row,Structure (SMILES),INHIBITION [%]
1,CCc1cn[nH]c1C1CCCN(C(=O)c2cnc(NC(C)C)nc2)C1 (stereo unspecified),56.49
2,Nc1nnc(Cn2nnc(-c3ccccc3F)n2)s1,39.58
3,Cc1nc(N2CCCC(C)C2)nc2cc(S(C)(=O)=O)ccc12 (stereo unspecified),-24.78
4,Cc1cccc(CN2CCCC23CCNC3)n1 (stereo unspecified),63.89
5,CC(=O)NCCNC(=O)N(C)Cc1ccc2c(c1)OCCO2,-43.47
6,Cc1ccc2c(c1)C1(CCNCC1)CC2NC1CC1 (stereo unspecified),13.67
7,CC(C)c1nc(CN(C)C2CCN(Cc3nnc(C4CC4)o3)C2)no1 (stereo unspecified),37.9
8,CN(C)c1ncc(CNC2CC(=O)N(CCc3cccc(Cl)c3)C2)s1 (stereo unspecified),35.26
9,O=C(c1ccnnc1)N1CCC2(CC1)CN(c1ccccn1)CCO2,-0.91
10,CC(NC(=O)Cn1ccc(=O)n(C)c1=O)c1cc(F)ccc1F (stereo unspecified),16.25
11,CC(NC(=O)c1cccnc1N(C)C)c1ccccc1Br (stereo unspecified),20.32
12,CN(C)c1ncc(-c2ccncc2)c(CCNC(=O)C2CC2)n1,-33.32
13,CC1=C(C(=O)NCCc2n[nH]c3c2CCCC3)C(C)NC(=O)N1 (stereo unspecified),-18.23
14,CN(C)C[C@@H]1C[C@@H]2CN(C(=O)Cc3cccs3)CC[C@@H]2N1C,54.01
15,Cc1noc(-c2ccc(N3CCCC(C(N)=O)C3)nc2)n1 (stereo unspecified),22.86
16,COc1ccccc1CC(C)(C)C(=O)NCC(=O)Nc1cccnc1,-16.15
17,CC(C)c1nn(C)c(N(C)C)c1CNCC(O)c1ccccc1F (stereo unspecified),78.51
18,COc1ccccc1Oc1ncccc1CNC(=O)[C@@H](N)[C@@H](C)O,-4.93
19,CCn1ncc2[nH]c(-c3cc(OC)c(OC)cc3OC)nc21,13.04
20,CCc1nccn1C1CCCN(C(=O)c2cncnc2C)C1 (stereo unspecified),4.41
21,Cc1ccc(OCC2CCCN(c3nc(CO)cs3)C2)cc1 (stereo unspecified),-43.42
22,Cn1c(C2CCCN2C(=O)CN2CSCC2=O)nc2ccccc21 (stereo unspecified),-73.81

row,Structure (SMILES),INHIBITION [%]
1,CN(C)Cc1cn(-c2ccccc2C(=O)NCCC2CCCN2C)cn1 (stereo unspecified),16.43
2,Cc1ccc(C)c(CS(=O)(=O)CC(=O)NCCCOC(C)C)c1,22.1
3,c1ccc(CN2Cc3ccnn3CC(COCc3cccnc3)C2)nc1 (stereo unspecified),50.32
4,CN(CCC#N)C(=O)CN(C1CC1)C1CCc2ccccc21 (stereo unspecified),63.73
5,c1cc(CN2CCc3ncc(CN4CCCCC4)n3CC2)cs1,33.47
6,CC1CN(c2ncccc2C(=O)Nc2cccc3c2CCCC3)CCN1 (stereo unspecified),39.51
7,Cc1nc(C2CCCN(C(=O)c3c(C)nn4cccnc34)C2)no1 (stereo unspecified),-1.02
8,Cc1cc(CN2CCc3nc(C(C)C)nc(O)c3CC2)c(C)s1,23.7
9,c1coc(CN2CCO[C@@]3(CCC[C@@H]3COCc3nccs3)C2)c1,54.25
10,O=C(CCN1C[C@@H]2CC[C@H]1CN(c1ncccn1)C2)NCc1ccco1,22.27
11,CC(C)N1CCC(c2nc3ccc(-c4ccnn4C)cn3n2)CC1,51.94
12,O=C(NCCCO)c1nnsc1-c1ccc(Cl)cc1,34.52
13,Cc1ccc2[nH]c(-c3cn(C4CCNCC4)nn3)nc2c1C,68.42
14,Cc1cc(C)n(CC2CCCN2C(=O)c2cccc3c2OCO3)n1 (stereo unspecified),-72.55
15,Cc1cc(C)n2c(CCCNS(=O)(=O)c3ccc(F)cc3)nnc2n1,6.62
16,COCCC1(CO)CCCN(Cc2ccncc2)C1 (stereo unspecified),10.53
17,COc1ccccc1C1CCN(c2ccc3cc[nH]c3n2)CC1,76.27
18,O=C(COc1coc(CN2CCCCC2)cc1=O)NCc1ccccc1,-11.78
19,CN(C)C(=O)CN1CCn2cc(Cn3cccn3)nc2C1,14.47
20,O=C(CN1C(=O)CCC1=O)N1CCC(CSCc2ccco2)CC1,44.23
21,COc1ncccc1CNC1CCc2c(ccc(=O)n2CC2CC2)C1 (stereo unspecified),24.04
22,CN(CCCNC(=O)NCc1ccncc1)CC(F)(F)F,21.71

row,Structure (SMILES),INHIBITION [%]
1,Cc1cc(C)n(C2CCCN(C(=O)CCCNc3ncccn3)C2)n1 (stereo unspecified),26.71
2,CN1C(=O)[C@@H]2CC[C@H]1CN(Cc1cccc(OCc3ccccn3)c1)C2,26.75
3,CN(C)C(=O)COC[C@]12COC[C@H]1CN(Cc1ccccc1)C2,42.18
4,CC(=O)Nc1ccc(C(=O)N(C)Cc2cccc(F)c2)s1,45.05
5,Cc1cnn(CC2CN(Cc3nc(-c4cccnc4)no3)CCO2)c1 (stereo unspecified),12.75
6,CN(C)C(=O)CCN1CC(c2ccccc2)(c2ccccc2)CCC1=O,64.08
7,COC[C@H]1CC[C@H]2[C@H](CCN2C(=O)c2ccncc2F)O1,39.51
8,CCOc1nc2cccnc2n(CC(=O)NCCOC)c1=O,74.49
9,Cc1ccc(OCC(C)NS(C)(=O)=O)cc1 (stereo unspecified),41.84
10,COc1ccccc1N1CCN(CC[C@H](O)c2ccccc2)CC1=O,-23.57
11,CC(C)c1nc2cc(NC(=O)c3n[nH]c4c3CCC4)ccc2n1C,-12.41
12,Cc1cccc(C(=O)NC2CCN(c3cnn(C)c3)C2=O)n1 (stereo unspecified),1.22
13,COc1ccc(CNC(=O)Nc2cccnc2N2CCCC2)cc1O,24.15
14,CSCCc1nc(-c2ccc3c(c2)OCO3)n(C)n1,12.74
15,O=C(c1ccnnc1)N1C[C@@H]2COC[C@]2(COCC2CC2)C1,-57.61
16,Cc1nc2c(c(=O)[nH]1)CN(Cc1ccc3c(c1)CCCN3C)CC2,30.25
17,COCCNC(=O)N1CCN(C(=O)Cc2ccccc2F)CC1,1.06
18,Cc1cnc(C(=O)N2CC[C@H]3C[C@@H](c4nc(C)cs4)O[C@@H]3C2)cn1,5.85
19,COc1c(CNC2CCOc3ccccc32)c(C)nn1C (stereo unspecified),64.08
20,CC(C)(CNC(=O)Nc1nccs1)N1CCOCC1,64.2
21,O=c1[nH]c(N2CCCCC2)nc2c1CCN(Cc1cccnc1)C2,43.23
22,Cn1nc(C(=O)N2CCOCC2)c2c1CN(CC1CCC1)C2,36.29
